Experimental data published in PubChem BioAssay AID1159580 (chemical genetic matrix, 2015).
Where “and” joins values, the source holds several entries; their conditions need not be identical. Equal entries are not always repeated. About 2,000 (36%) of roughly 5,500 compounds were called active. Another 18% or so got no clear call; they are omitted. Rule as the data show it: active = normalized growth mostly below about 0.91 (no sharp cut-off); inconclusive = no clear call, values can overlap the other calls; inactive = mostly above about 0.92. The list shows a part of the results.

Assay: chemical genetic growth profiling, strain panel (AID 1159580);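 also: tested at 20 µM; growth read once vehicle control cultures reached saturation at 30 °C; 1 = growth at the plate median or of vehicle wells; lower values mean less growth of the strain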
Settings: S. cerevisiae deletion strains, growth OD

Measured: normalized growth

CC1(C)O[C@H]2[C@H](O)C[C@](O)(C(N)=O)C[C@H]2O1
inactive: locus YAL013W, strain DEP1, stronger effect = lower value 1.01 | locus YAL021C, strain ccr4, stronger effect = lower value 0.996 | locus YAL026C, strain drs2, stronger effect = lower value 1.04 | locus YAL030W, strain snc1, stronger effect = lower value 1.01 | locus YBL061C, strain skt5, stronger effect = lower value 1.01 | locus YBR009C, strain hhf1, stronger effect = lower value 1.02 | locus YBR021W, strain FUR4, stronger effect = lower value 1.02 | locus YBR023C, strain chs3, stronger effect = lower value 1.02 | locus YBR171W, strain sec66, stronger effect = lower value 1.03 | locus YBR229C, strain ROT2, stronger effect = lower value 1.03 | locus YBR231C, strain swc5, stronger effect = lower value 1.01 | locus YBR279W, strain paf1, stronger effect = lower value 1.01 | locus YCL011C, strain gbp2, stronger effect = lower value 1.01 | locus YCL016C, strain dcc1, stronger effect = lower value 1.01 | locus YCL029C, strain bik1, stronger effect = lower value 1.04 | locus YCL061C, strain MRC1, stronger effect = lower value 1.01 | locus YCL069W, strain vba3, stronger effect = lower value 1.02 | locus YCR088W, strain abp1, stronger effect = lower value 1.01 | locus YDL005C, strain med2, stronger effect = lower value 1.01 | locus YDL035C, strain GPR1, stronger effect = lower value 1.05 | locus YDL040C, strain nat1, stronger effect = lower value 1.01 | locus YDL074C, strain BRE1, stronger effect = lower value 1.12 | locus YDL101C, strain DUN1, stronger effect = lower value 1.03 | locus YDL185W, strain tfp1, stronger effect = lower value 1.02 | locus YDL192W, strain arf1, stronger effect = lower value 1.05 | locus YDR001C, strain nth1, stronger effect = lower value 1.01 | locus YDR069C, strain doa4, stronger effect = lower value 1.01 | locus YDR101C, strain arx1, stronger effect = lower value 1.01 | locus YDR137W, strain rgp1, stronger effect = lower value 1.04 | locus YDR159W, strain sac3, stronger effect = lower value 1.06 | locus YDR162C, strain NBP2, stronger effect = lower value 1.04 | locus YDR195W, strain ref2 1.01 | locus YDR297W, strain sur2, stronger effect = lower value 1.01 | locus YDR318W, strain mcm21, stronger effect = lower value 1.04 | locus YDR334W, strain swr1, stronger effect = lower value 1.03 | locus YDR335W, strain msn5, stronger effect = lower value 1.02 | locus YDR388W, stronger effect = lower value 1.01 | locus YDR392W, strain spt3, stronger effect = lower value 0.959 | locus YDR502C, strain sam2, stronger effect = lower value 1.03 | locus YEL003W, strain gim4, stronger effect = lower value 1.02 | locus YEL037C, strain rad23, stronger effect = lower value 1.02 | locus YEL061C, strain CIN8 (second series), stronger effect = lower value 1.02 | locus YER015W, strain faa2, stronger effect = lower value 1.02 | locus YER016W, strain bim1, stronger effect = lower value 1.01 | locus YER110C, stronger effect = lower value 1.03 | locus YER111C, strain swi4, stronger effect = lower value 0.996 | locus YER155C, strain BEM2 (second series), stronger effect = lower value 1.03 | locus YER155C, strain BEM2, stronger effect = lower value 0.997 | locus YER167W, strain BCK2, stronger effect = lower value 1.02 | locus YFR010W, strain ubp6, stronger effect = lower value 1.04 | locus YGL078C, strain dbp3, stronger effect = lower value 1.04 | locus YGL086W, strain mad1, stronger effect = lower value 1.01 | locus YGL167C, strain pmr1, stronger effect = lower value 1.02 | locus YGL173C, strain kem1, stronger effect = lower value 1.03 | locus YGL227W, strain vid30, stronger effect = lower value 1.01 | locus YGL240W, strain doc1, stronger effect = lower value 1.01 | locus YGL248W, strain PDE1, stronger effect = lower value 1.05 | locus YGL253W, strain hxk2, stronger effect = lower value 1.03 | locus YGR078C, strain PAC10, stronger effect = lower value 1.04 | locus YGR135W, strain pre9, stronger effect = lower value 1.05 | locus YGR252W, strain gcn5, stronger effect = lower value 1.09 | locus YHR013C, strain ard1, stronger effect = lower value 1.02 | locus YHR027C, strain rpn1, stronger effect = lower value 1.03 | locus YHR030C, strain SLT2, stronger effect = lower value 1.01 | locus YHR079C, strain IRE1 (second series), stronger effect = lower value 1.03 | locus YHR079C, strain IRE1, stronger effect = lower value 0.99 | locus YHR094C, strain hxt1, stronger effect = lower value 1.02 | locus YHR129C, strain ARP1, stronger effect = lower value 1.04 | locus YHR142W, strain chs7, stronger effect = lower value 1.03 | locus YHR200W, strain rpn10, stronger effect = lower value 1.05 | locus YIL066C, strain RNR3, stronger effect = lower value 1.03 | locus YIL073C, strain SPO22, stronger effect = lower value 1.16 | locus YIL125W, strain kgd1, stronger effect = lower value 1.01 | locus YIR030C, strain dcg1, stronger effect = lower value 1.03 | locus YJL092W, strain hpr5, stronger effect = lower value 1.01 | locus YJL095W, strain BCK1 (second series), stronger effect = lower value 1.02 | locus YJL095W, strain BCK1, stronger effect = lower value 1.1 and 1.02 | locus YJL115W, strain asf1, stronger effect = lower value 1.01 | locus YJL129C, strain trk1, stronger effect = lower value 1.01 | locus YJL134W, strain LCB3, stronger effect = lower value 1.01 | locus YJL154C, strain vps35, stronger effect = lower value 1.02 | locus YJL164C, strain tpk1, stronger effect = lower value 1.02 | locus YJL166W, strain qcr8, stronger effect = lower value 1.02 | locus YJL168C, strain set2, stronger effect = lower value 1.02 | locus YJL187C, strain SWE1 (second series), stronger effect = lower value 1.05 | locus YJL187C, strain SWE1, stronger effect = lower value 1.01 | locus YJR043C, strain POL32, stronger effect = lower value 1.05 | locus YJR066W, strain TOR1, stronger effect = lower value 0.951
